# Measurements reported in the supplement of paper PMC3334620.
# Whole data set: some 33,000 sequences, median “E-score (-0.5 to 0.5)” near -0.032, cut for the highest 2% near 0.36. The list comes from a sample in which the highest values are over-represented; it also holds similar and randomly drawn sequences.
# Target: T1, Sko1 (UniProt Q02100)
# T1 sequence: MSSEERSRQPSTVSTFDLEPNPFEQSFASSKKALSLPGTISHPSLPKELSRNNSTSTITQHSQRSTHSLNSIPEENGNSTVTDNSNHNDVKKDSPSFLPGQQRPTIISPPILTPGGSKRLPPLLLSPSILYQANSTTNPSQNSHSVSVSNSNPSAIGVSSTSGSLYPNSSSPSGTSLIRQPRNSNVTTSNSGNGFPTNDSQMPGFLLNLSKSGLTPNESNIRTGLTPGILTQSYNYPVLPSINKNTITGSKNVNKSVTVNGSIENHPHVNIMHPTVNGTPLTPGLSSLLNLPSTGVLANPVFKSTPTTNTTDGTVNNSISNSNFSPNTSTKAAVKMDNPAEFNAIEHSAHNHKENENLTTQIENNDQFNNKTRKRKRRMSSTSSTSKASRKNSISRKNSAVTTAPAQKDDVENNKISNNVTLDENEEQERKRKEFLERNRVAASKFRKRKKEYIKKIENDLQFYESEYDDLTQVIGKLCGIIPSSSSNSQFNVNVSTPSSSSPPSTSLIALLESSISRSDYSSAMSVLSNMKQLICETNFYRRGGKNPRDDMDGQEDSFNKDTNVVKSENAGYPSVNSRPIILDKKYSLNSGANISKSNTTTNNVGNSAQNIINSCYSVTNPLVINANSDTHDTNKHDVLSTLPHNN
# Test: PBM E-score (8-mer binding enrichment) (E-score (-0.5 to 0.5)); higher = stronger / more preferred TF binding
# Conditions: protein concentration: 200 nM; construct: GST-full length
# Procedure: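 Universal 'all 10-mer' protein binding microarrays (Agilent AMADID 015681) probed with GST-tagged S. cerevisiae TFs (full-length or DBD) made by in vitro transcription/translation (PURExpress), about 100-200 nM. Bound TF was detected with fluorescent anti-GST. Each ungapped 8-mer (which stands for itself and its reverse complement) is scored by the PBM enrichment score (E-score), a modified Wilcoxon-Mann-Whitney statistic from -0.5 to +0.5, computed with the Universal PBM Analysis Suite. Scale: above 0.35 generally sequence-specific binding.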
row,Sequence,PBM E-score
1,CGTATTTC,0.367
2,ATATCAAC,0.141
3,CAACGCAG,-0.0699
4,ATACGCGA,0.281
5,CTTAGTTC,0.0167
6,ACACACGA,0.213
7,ACGTTAGC,0.352
8,ATTTAGTA,0.25
9,GACGGTAC,0.171
10,ACCCATAA,-0.118
11,ACCGTACG,0.145
12,CACGTGAG,0.344
13,ATTACGTC,0.492
14,ACGTCAAA,0.447
15,GCGTACTA,0.232
16,CGGACTGC,-0.0639
17,TCGCGTAA,0.393
18,CATGACAC,0.258
19,AAACGCAT,0.0801
20,ACCGACGT,0.376
21,ATCGCGTA,0.326
22,AAGGTATT,0.131
23,ATGTACGG,-0.046
24,CGCATACC,0.0198
25,ACGTTTAT,0.388

row,Sequence,PBM E-score
1,CACTATCG,-0.0728
2,GTGGCGCA,0.0382
3,AAATGTCG,0.159
4,CCACCAAG,-0.374
5,AAGATGTA,0.206
6,GCGTACAC,0.213
7,CCGAGATA,0.00305
8,TCCCAAAA,-0.048
9,AACACGTA,0.459
10,TCGGCTCA,-0.111
11,AACGGAGT,-0.09
12,CTGTTCGA,-0.13
13,CCACGTAA,0.456
14,CCCCAGCA,-0.157
15,CACTTGAC,0.186
16,AGACTATA,0.00094
17,ACGTAAAG,0.461
18,GCCTAGAA,-0.121
19,GAAACGCC,0.145
20,CGCGTGTA,0.227
21,GTTGAGCA,0.0589
22,ATACATCA,0.382
23,ATTACGGA,0.287
24,AGCTCAAT,0.016
25,CCACGCAA,0.308

row,Sequence,PBM E-score
1,CACTTACA,0.164
2,ATTTATAG,0.158
3,ATTGCGCA,0.251
4,GCCGTACA,-0.148
5,AGCTTTGG,-0.172
6,AACCCAAG,-0.00525
7,AAGGTTGT,0.00278
8,TTCGTCAA,0.297
9,ACACGTCC,0.214
10,ACGTCGTG,0.361
11,GACGTGCC,0.266
12,CCACGTGA,0.339
13,AGCGTACT,-0.0878
14,CACGTAGG,0.396
15,GATCATAC,0.14
16,CCGTAGAC,-0.135
17,CACGTCAA,0.426
18,GAGACGTA,0.394
19,ACGTATCT,0.419
20,TCACTGCA,0.175
21,TTACGAAA,0.396
22,ACCGCCGT,-0.264
23,ACCCGAGC,-0.224
24,GGCGCGAA,-0.151
25,CCGTCTAC,0.0306

row,Sequence,PBM E-score
1,AAACCTGC,-0.203
2,CTATCATC,0.0137
3,ACGTAGGC,0.425
4,GAGCCCTC,-0.351
5,CTCCAACC,-0.0963
6,TGACGAAA,0.463
7,ACCACGAC,0.128
8,ACACGTGC,0.346
9,CCGTACGG,-0.262
10,CCGTTATC,-0.00855
11,ACGCCATA,0.393
12,GTCGTGTA,0.169
13,ACGGTAGG,-0.189
14,GATTACGC,0.425
15,GTGACGAA,0.446
16,CGTGGTTC,0.0129
17,ACGACGAA,0.25
18,GACGTACA,0.446
19,ACCTATAT,0.257
20,ATACGCAC,0.389
21,AGGCGTAC,0.105
22,ACCGTAGT,-0.122
23,AGAACGTC,0.314
24,GGTCATGA,0.111
